Measurements published in PubChem BioAssay (NCI).
The panel holds about 83,000 compounds, 20% with a hit somewhere; the sample as a whole holds those more often.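 48-hour exposure, single concentration, 96-well plates; percent growth endpoint where 0 means no net growth. Active: below 10.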 Active and inactive are the calls of the source.

Columns and labels:
Assay in all cases: NCI-60 one-dose screen, 48 h (100 = growth as untreated, 0 = no growth, -100 = all killed)
Conditions in all cases: 10 µM unless noted
NCI-H23 lung = tested on: NCI-H23 lung
NCI-H226 lung = tested on: NCI-H226 lung
NCI-H322M lung = tested on: NCI-H322M lung
HOP-62 NSCLC = tested on: HOP-62 NSCLC
HOP-92 NSCLC = tested on: HOP-92 NSCLC
NCI-H522 lung = tested on: NCI-H522 lung
A549/ATCC NSCLC = tested on: A549/ATCC NSCLC
786-0 renal = tested on: 786-0 renal
COLO 205 colon = tested on: COLO 205 colon
DU-145 prostate = tested on: DU-145 prostate
K-562 leukemia = tested on: K-562 leukemia
MALME-3M melanoma = tested on: MALME-3M melanoma
MDA-MB-231 breast = tested on: MDA-MB-231 breast
RXF 393 renal = tested on: RXF 393 renal
SF-268 CNS = tested on: SF-268 CNS
SF-295 CNS = tested on: SF-295 CNS
SF-539 CNS = tested on: SF-539 CNS
UACC-257 melanoma = tested on: UACC-257 melanoma
M14 melanoma = tested on: M14 melanoma

Measured: growth

CN1CCN(Cc2ccc(NC(=O)c3cncc(C#Cc4cnccc4C#N)c3)cc2C(F)(F)F)CC1
active: K-562 leukemia 8.21%
inactive: NCI-H23 lung 49.2% | NCI-H226 lung 40.4% | NCI-H322M lung 99.4% | HOP-62 NSCLC 76.8% | HOP-92 NSCLC 36% | NCI-H522 lung 66.7% | A549/ATCC NSCLC 90.4% | 786-0 renal 101% | COLO 205 colon 24.6% | DU-145 prostate 65.3% | MALME-3M melanoma 17.2% | MDA-MB-231 breast 68.6% | RXF 393 renal 76.6% | SF-268 CNS 89.9% | SF-295 CNS 96.3% | SF-539 CNS 42% | UACC-257 melanoma 41.1% | M14 melanoma 25.4%

NCCCNc1nc2ccccc2c2c(=O)c3cc(F)cc(F)c3sc12
inactive: NCI-H23 lung 84% | NCI-H226 lung 92.5% | NCI-H322M lung 84.5% | HOP-62 NSCLC 78.9% | HOP-92 NSCLC 36% | NCI-H522 lung 92.7% | A549/ATCC NSCLC 78.1% | COLO 205 colon 63.6% | DU-145 prostate 73.4% | MALME-3M melanoma 73.6% | MDA-MB-231 breast 18.2% | RXF 393 renal 63.6% | SF-268 CNS 81.7% | SF-295 CNS 105% | UACC-257 melanoma 100%
active: 786-0 renal -88.8% | K-562 leukemia -42.9% | SF-539 CNS -92.3% | M14 melanoma -85.2%

Cc1cc2nc3ccc(N=Nc4ccc(N(C)C)cc4)cc3n(-c3ccccc3)c-2cc1=N
active: NCI-H23 lung -45.8% | NCI-H226 lung -81.3% | NCI-H322M lung -96.6% | HOP-62 NSCLC -55.9% | HOP-92 NSCLC -70.3% | NCI-H522 lung -73.8% | A549/ATCC NSCLC -75.4% | 786-0 renal -61.9% | COLO 205 colon -86.8% | DU-145 prostate -98.2% | MALME-3M melanoma -92.7% | MDA-MB-231 breast -27.9% | RXF 393 renal -87.8% | SF-268 CNS -78.1% | SF-295 CNS -89.4% | SF-539 CNS -89.4% | UACC-257 melanoma -95.7% | M14 melanoma -78.4%
inactive: K-562 leukemia 17.9%

CCCCC[C@H](O)C/C=C1/C(=O)C=C[C@@H]1C/C=C\CCCC(=O)OC
inactive: NCI-H23 lung 67.9% | NCI-H226 lung 70.4% | NCI-H322M lung 79.7% | HOP-62 NSCLC 34% | HOP-92 NSCLC 108% | NCI-H522 lung 30.4% | A549/ATCC NSCLC 72% | 786-0 renal 44% | COLO 205 colon 62.8% | DU-145 prostate 53.2% | MALME-3M melanoma 107% | RXF 393 renal 70.8% | SF-268 CNS 34.9% | SF-295 CNS 82.2% | SF-539 CNS 91.3% | UACC-257 melanoma 74.5% | M14 melanoma 13.6%
active: K-562 leukemia 5.84%

CCCCCCN1C(=O)/C(=c2\sc3n(c2=O)C2C(NN=3)N(CC)C(=O)N2CC)c2ccccc21 (configuration not stated)
inactive: NCI-H23 lung 25.6% | NCI-H322M lung 43.5% | HOP-92 NSCLC 37% | DU-145 prostate 24.4% | MDA-MB-231 breast 14.8% | RXF 393 renal 25.8% | SF-268 CNS 27.5% | UACC-257 melanoma 39.3% | M14 melanoma 20.3%
active: NCI-H226 lung -5.26% | HOP-62 NSCLC -1.75% | NCI-H522 lung -28.7% | A549/ATCC NSCLC -47.6% | 786-0 renal -67.2% | COLO 205 colon 7.62% | K-562 leukemia 6.81% | MALME-3M melanoma 6.95% | SF-295 CNS -23% | SF-539 CNS -54.9%

Brc1ccc2[nH]cc(-c3nc(-c4c[nH]c5ccncc45)cs3)c2c1
inactive: NCI-H226 lung 89.7%
active: NCI-H23 lung -41.6% | NCI-H322M lung -18.6% | HOP-62 NSCLC -79.1% | HOP-92 NSCLC -34.3% | NCI-H522 lung -68.4% | A549/ATCC NSCLC -77.6% | 786-0 renal -91.3% | COLO 205 colon -76.4% | DU-145 prostate -91.4% | K-562 leukemia -61.5% | MALME-3M melanoma -83.6% | MDA-MB-231 breast -84.4% | RXF 393 renal -91.8% | SF-268 CNS -65.7% | SF-295 CNS -84.8% | SF-539 CNS -94.9% | UACC-257 melanoma -23.2% | M14 melanoma -73.3%

COc1ccc(C2=Nn3c(nnc3-c3cc(Cl)cc(Cl)c3Cl)SC2)cc1
active: NCI-H23 lung 3.14% | HOP-62 NSCLC -2.41% | NCI-H522 lung -17.8% | 786-0 renal 6.36% | COLO 205 colon -34.4% | DU-145 prostate 6.93% | K-562 leukemia 2.96% | SF-295 CNS 0.025% | SF-539 CNS -8.32% | M14 melanoma -45.3%
inactive: NCI-H226 lung 64.8% | NCI-H322M lung 36.4% | HOP-92 NSCLC 22.3% | A549/ATCC NSCLC 21.9% | MALME-3M melanoma 37.2% | MDA-MB-231 breast 10.3% | RXF 393 renal 14.4% | SF-268 CNS 22.6% | UACC-257 melanoma 37%
